Hits are enriched below; roughly 3.4% of the tested compounds scored in any of these assays.
Sm TGR inh = S. mansoni TGR enzyme inhibition. Q962Y6. purified TGR, DTNB reduction, TNB absorbance 405 nm. 3% of 360,000 active. Potency, µM (doses to about 114 µM), for the others: top-dose activity change, negative = inhibition, usual class: inhibitors; note: nearly all actives have a fitted effect of over 60% in size
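TGR 20 nM + NADPH 100 uM (dispensed conc.), cpd preinc 15 min RT; start with NADPH (500 uM addition) then DTNB (15 mM addition). Kinetic TNB absorbance, 405 nm filter. Four-parameter Hill fit across titration.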
AmpC detergent = AmpC beta-lactamase inhibition with detergent present; Potency, µM (titrated, usually from 114 µM), inactives show at the top dose activity change, negative = inhibition, most hits filed as inhibitors; AID 485294; P00811; 0.041% of 370,000 active; AmpC hydrolysis of nitrocefin, absorbance 480 nm, 0.01% Triton;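 note: 0% = no-compound wells and -100% = no-enzyme wells; nearly all actives have a fitted effect of over 25% in size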
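20 mM phosphate pH 7.0 + 0.01% (detergent screen) or 0.0001% Triton X-100; 5.3 nM AmpC reagent; cpd preinc 15 min RT; nitrocefin (800 uM stock) to start; A480 q20 s × 4 min; Activity was normalised to no-enzyme and no-compound control wells.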
AmpC no deterg = blocks E. coli AmpC beta-lactamase in detergent-free assay | AmpC nitrocefin hydrolysis, absorbance 480 nm, 0.0001% Triton | 0.52% of 330,000 active | Potency, µM (highest dose often 57.1 µM), inactives show at the highest dose activity change, negative = inhibition, hits mostly inhibitors;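 note: plate controls were no compound for no effect and no enzyme for full effect; nearly all actives have a fitted effect of over 20% in size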
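20 mM phosphate pH 7.0 + 0.01% (detergent screen) or 0.0001% Triton X-100; 5.3 nM AmpC reagent; cpd preinc 15 min RT; nitrocefin (800 uM stock) to start; A480 q20 s × 4 min; Activity was normalised to no-enzyme and no-compound control wells.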
RE007 growth inh = less growth of the S. pombe RE007 Vpr strain; S. pombe RE007 Vpr strain, BacTiter-Glo ATP luminescence, 24 h; Potency, µM (titrated, usually from 92.2 µM), inactives show at the highest dose activity change, negative = less growth, actives largely listed as inhibitors; 0.21% of 360,000 active; AID 651644; active = well fitted falling curve with a large enough effect; inconclusive = small, poorly fitted or top-dose-only effect; inactive = no such curve, though single readings can be large or run the other way; note: nearly all actives have a fitted effect of over 50% in size
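Fission yeast strain RE007, carrying one chromosomally integrated HIV-1 vpr copy, was seeded at OD 0.01 in PMG+AL medium with 23 nL pinned compound. After 24 h at 30 °C and 99% humidity, viability was read by BacTiter-Glo luminescence.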
Giardia FBPA inh-1 = inhibitors of Giardia lamblia fructose-1,6-bisphosphate aldolase; 0.71% of 290,000 active; Potency, µM (top dose mostly 59.6 µM), without a hit: top-dose activity, negative = inhibition, most hits filed as inhibitors; purified Giardia FBPA; note: nearly all actives have a fitted effect of over 55% in size
Target sequence (A8B2U2 whole entry, looked up): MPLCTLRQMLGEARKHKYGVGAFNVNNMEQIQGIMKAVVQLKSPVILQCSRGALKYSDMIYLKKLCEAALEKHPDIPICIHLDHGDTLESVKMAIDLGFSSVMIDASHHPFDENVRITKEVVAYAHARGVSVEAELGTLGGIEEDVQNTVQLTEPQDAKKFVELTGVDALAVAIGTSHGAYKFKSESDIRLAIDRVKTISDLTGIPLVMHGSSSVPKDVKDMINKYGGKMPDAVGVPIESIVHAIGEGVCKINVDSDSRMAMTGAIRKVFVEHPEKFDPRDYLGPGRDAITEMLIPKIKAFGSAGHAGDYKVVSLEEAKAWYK
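40 nM FBPA preincubated 10 min at RT with compound (up to 57.5 uM final), then substrate plus GAPDH/TPI/NAD/arsenate coupling and diaphorase/resazurin added. Fluorescence read after 20 min at RT, 525/598 nm.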
Giardia growth = blocks growth of Giardia lamblia trophozoites | shares compounds with Giardia FBPA inh-1 | Giardia lamblia trophozoite growth inhibition | Potency, µM (highest dose often 57.5 µM), for inactives: at the highest dose activity change, negative = inhibition, hits mostly inhibitors | 5% of 1,500 active;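 note: trophozoites exposed to compound for 48 h at 37 °C; nearly all actives have a fitted effect of over 70% in size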
Mammalian tox = mammalian cytotoxicity of Giardia aldolase inhibitor hits; 4% of 1,500 active; shares compounds with Giardia FBPA inh-1; Potency, µM (top dose mostly 57.5 µM), for the others: at the highest dose viability change, negative = toxicity, hits mostly inhibitors; AID 2786; mammalian cell viability counter-screen, qHTS;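 note: Chinese hamster ovary cells used as mammalian cytotoxicity surrogate; viability measured as cellular ATP by luminescence; compound exposure lasted 48 h before reading; nearly all actives have a fitted effect of over 60% in size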
Giardia FBPA inh-2 = confirmation of Giardia fructose-bisphosphate aldolase inhibitors; shares compounds with Giardia FBPA inh-1; purified Giardia aldolase enzyme activity, qHTS; Potency, µM (highest dose often 57.5 µM), for the others: top-dose activity change, negative = inhibition, most hits filed as inhibitors; 5% of 1,500 active; AID 2787; note: nearly all actives have a fitted effect of over 45% in size
Rabbit FBPA inh = selectivity test for Giardia aldolase inhibitors: rabbit aldolase | 4% of 1,500 active | Potency, µM (titrated, usually from 57.5 µM), for inactives: top-dose activity, negative = inhibition, most hits filed as inhibitors | shares compounds with Giardia FBPA inh-1 | Rabbit muscle FBPA enzyme inhibition, selectivity counter-screen | AID 2794; note: nearly all actives have a fitted effect of over 60% in size
GAPDH coupling = GAPDH inhibition flagged for Giardia aldolase hits. shares compounds with Giardia FBPA inh-1. GAPDH coupling enzyme counterscreen, biochemical, qHTS. Potency, µM (doses to about 57.5 µM), inactives show at the top dose activity change, negative = inhibition, usual class: inhibitors. 6% of 1,500 active; note: nearly all actives have a fitted effect of over 55% in size
* hit, by the source's call; ? = inconclusive; . = no result shown; ! = not active in a repeat; [ ] = dose if it differs, or a comment. Unless noted, calls come from the whole dose curve; as a rule, active = well fitted curve in the direction sought with a large enough effect; inconclusive = small, poorly fitted or top-dose-only effect, or another doubt; inactive = no such curve, though single readings can be large; an effect the other way counts as inactive or inconclusive. Unless noted, % is set by controls: 0 for no effect and ±100 for the full control effect; potency is the fitted concentration of half-maximal effect.

SMILES	Sm TGR inh	AmpC detergent	AmpC no deterg	RE007 growth inh	Giardia FBPA inh-1	Giardia growth	Mammalian tox	Giardia FBPA inh-2	Rabbit FBPA inh	GAPDH coupling
COc1cc(CN2CCN(Cc3ccc([N+](=O)[O-])cc3)CC2)c([N+](=O)[O-])cc1OC	6%	?	-1%[11.4 µM]	4%	13µM*	-17%	9%	?	-23%	-11%
C(=N\Nc1ccc2nncn2n1)/c1ccccn1	20%	1%	-25%	5%	14µM*	-6%	?	5%	-4%	7%
COc1ccc(N2CCN(C(c3cc4cc(C)ccc4[nH]c3=O)c3nnnn3Cc3ccccc3)CC2)cc1 (centres undefined)	?	-6%	0%	3%	?	.	.	.	.	.
COc1ccccc1-c1n[nH]c(=S)n1N	10%	-9%	6%	4%	16µM*	12%	-10%	4%	6%	8%
COc1ccc(-c2cc(C(F)F)n3ncc(C(=O)N4CCCCC4)c3n2)cc1	2%	-1%	84%	10%	4%	.	.	.	.	.
CCOC(=O)CN1C(=O)/C(=C2\SC(=S)N(NC(=O)c3cccnc3)C2=O)c2ccccc21	?	-5%	-12%	-16%	14µM*	6.3µM*	15%	-24%	-16%	?
CCOC(=O)N1CCN(C(=O)CSc2ccc(-c3ccccc3)nn2)CC1	19%	4%	29%	-5%	3%	.	.	.	.	.
COCCN(CC(=O)Nc1cccc(C)c1)S(=O)(=O)c1ccc(S(=O)(=O)N2CCCC2)cc1	4%	-9%	11%	-14%	1%	.	.	.	.	.
CCOC(=O)c1ccccc1NC(=O)COC(=O)c1c(CC)noc1C	-4%	?	?	23%	.	.	.	.	.	.
COc1cccc(C2CC(c3c(F)cccc3Cl)n3nc(N)nc3N2)c1 (centres undefined)	0%	5%	0%	10%	1%	.	.	.	.	.
Nc1c(C(=O)Nc2ccc(F)cc2)sc2nc(-c3ccco3)ccc12	?	-2%	?	?	-9%	.	.	.	.	.
C/C(=N\Nc1ccc2nncn2n1)c1ccccn1	-2%	-4%	-6%	25%	7.9µM*	?	?	-1%	5%	?
COc1ccc(/C=N\NC(=S)SCN2C(=O)C3CCC(C)(C2=O)C3(C)C)cc1 (centres undefined)	.	.	.	2%	.	.	.	.	.	.
CC(=O)Nc1ccc2nc3c(=O)n(C)c(=O)n(C)c3nc2c1	-13%	5%	-8%	-18%	18µM*	13%	-22%	?	?	40µM*
CCCCCCn1cc(CN2CC(N3CCN(Cc4cccc(C)c4)CC3)CS2(=O)=O)nn1 (centres undefined)	.	.	.	-20%	.	.	.	.	.	.
CCN(CC(=O)NCc1ccc(F)cc1)C(=O)CN1CCN(c2ccc(OC)cc2)CC1	6%	2%	3%	3%	7.9µM*	-17%	5%	-8%	-10%	1%
O/N=C1/CCc2nonc2/C1=N/O	4%	9%	-18%	?	16µM*	8.9µM*	8%	-8%	5%	-19%
COc1ccc2nc(S(=O)Cc3ncc(C)c(OC)c3C)[nH]c2c1 (centres undefined)	-7%	-13%	-7%	-1%	16µM*!	?	-20%	-17%	-10%	-9%
COc1ccc(CN2CC(C(=O)NCCc3ccc(C)cc3)CC2=O)cc1 (centres undefined)	34%	?	38%	-16%	6%	.	.	.	.	.
